Data reported in the supplement of paper PMC9694430.

Tests used:
Assay in all cases: thermal shift delta Tm vs DMSO control; higher = stronger stabilization (binding)
Conditions in all cases: 12.5 µM; protein concentration 2 µM
LOC_OS02G45750-cb003 = tested on: LOC_OS02G45750-cb003
How it was run: (§1)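 Heating from 25°C to 95°C at 0.05°C/s, fluorescence was recorded for 19.5 μl wells of 2 μM E. coli-expressed, purified rice kinase domain in 100 mM potassium phosphate pH 7.5, 150 mM NaCl, 10% glycerol and 5 × SYPRO Orange with compound in DMSO. Boltzmann fits gave melting temperatures for this differential scanning fluorimetry assay. The shift reported is the mean of three replicates against the DMSO-only protein.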

LOC_OS02G54510-cb004 = tested on: LOC_OS02G54510-cb004
How it was run: as §1

LOC_OS03G04050-cb001 = tested on: LOC_OS03G04050-cb001
How it was run: as §1

LOC_OS03G12390-cb001 = tested on: LOC_OS03G12390-cb001
How it was run: as §1

LOC_OS03G27990-cb004 = tested on: LOC_OS03G27990-cb004
How it was run: as §1

LOC_OS03G50450-cb001 = tested on: LOC_OS03G50450-cb001
How it was run: as §1

LOC_OS03G50810-cb003 = tested on: LOC_OS03G50810-cb003
How it was run: as §1

LOC_OS04G35114-cb001 = tested on: LOC_OS04G35114-cb001
How it was run: as §1

LOC_OS04G38480-cb003 = tested on: T1, LOC_OS04G38480-cb003
T1 sequence (whole entry): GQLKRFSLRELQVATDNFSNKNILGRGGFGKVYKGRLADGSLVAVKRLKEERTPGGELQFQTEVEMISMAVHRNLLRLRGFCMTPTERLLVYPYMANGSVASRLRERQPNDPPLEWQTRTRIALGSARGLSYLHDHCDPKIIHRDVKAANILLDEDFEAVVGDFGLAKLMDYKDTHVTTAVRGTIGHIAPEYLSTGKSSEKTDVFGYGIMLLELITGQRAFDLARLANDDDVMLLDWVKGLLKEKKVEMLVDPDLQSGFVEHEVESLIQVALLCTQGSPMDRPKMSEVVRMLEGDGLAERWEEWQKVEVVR
How it was run: as §1

LOC_OS04G41100-cb001 = tested on: T2, LOC_OS04G41100-cb001
T2 sequence (whole entry): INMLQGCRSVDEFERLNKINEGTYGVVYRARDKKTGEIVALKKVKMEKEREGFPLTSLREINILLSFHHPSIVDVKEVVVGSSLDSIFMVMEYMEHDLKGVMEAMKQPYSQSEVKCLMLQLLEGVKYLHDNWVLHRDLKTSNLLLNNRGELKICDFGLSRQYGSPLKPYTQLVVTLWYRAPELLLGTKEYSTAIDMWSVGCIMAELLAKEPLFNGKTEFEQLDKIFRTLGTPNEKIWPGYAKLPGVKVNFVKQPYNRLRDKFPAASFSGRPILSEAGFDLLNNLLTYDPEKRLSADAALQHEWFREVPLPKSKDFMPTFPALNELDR
How it was run: as §1
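Also: purified Escherichia coli-expressed rice kinase domain construct.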

Structure (SMILES): Cc1cc(C(=O)NOCCO)c(Nc2ccc(I)cc2F)n(C)c1=O
- thermal shift delta Tm (LOC_OS02G45750-cb003): -0.39 °C
- thermal shift delta Tm (LOC_OS02G54510-cb004): 0.03 °C
- thermal shift delta Tm (LOC_OS03G04050-cb001): 0.19 °C
- thermal shift delta Tm (LOC_OS03G12390-cb001): -0.3 °C
- thermal shift delta Tm (LOC_OS03G27990-cb004): 0.02 °C
- thermal shift delta Tm (LOC_OS03G50450-cb001): 1.11 °C
- thermal shift delta Tm (LOC_OS03G50810-cb003): -0.06 °C
- thermal shift delta Tm (LOC_OS04G35114-cb001): 0.41 °C
- thermal shift delta Tm (LOC_OS04G38480-cb003): 0.64 °C
- thermal shift delta Tm (LOC_OS04G41100-cb001): 0.58 °C

Structure (SMILES): N#C/C(=C\c1ccc(O)c(O)c1)C(=O)NCc1ccccc1 [AG-490 (Tyrphostin B42)]
- thermal shift delta Tm (LOC_OS02G45750-cb003): 0.05 °C
- thermal shift delta Tm (LOC_OS02G54510-cb004): 0.41 °C
- thermal shift delta Tm (LOC_OS03G04050-cb001): 0.78 °C
- thermal shift delta Tm (LOC_OS03G12390-cb001): 0.12 °C
- thermal shift delta Tm (LOC_OS03G27990-cb004): 0.27 °C
- thermal shift delta Tm (LOC_OS03G50450-cb001): -0.29 °C
- thermal shift delta Tm (LOC_OS03G50810-cb003): 0.09 °C
- thermal shift delta Tm (LOC_OS04G35114-cb001): -0.45 °C
- thermal shift delta Tm (LOC_OS04G38480-cb003): 0.47 °C
- thermal shift delta Tm (LOC_OS04G41100-cb001): 0.43 °C

Structure (SMILES): CCn1cc(-c2ccnc3[nH]c(-c4cccc(CN(C)C)c4)cc23)c(-c2ccc(NC(=O)N(C)C)cc2)n1
- thermal shift delta Tm (LOC_OS02G45750-cb003): 2.5 °C
- thermal shift delta Tm (LOC_OS02G54510-cb004): 0.45 °C
- thermal shift delta Tm (LOC_OS03G04050-cb001): 0.74 °C
- thermal shift delta Tm (LOC_OS03G12390-cb001): 0.47 °C
- thermal shift delta Tm (LOC_OS03G27990-cb004): 0.5 °C
- thermal shift delta Tm (LOC_OS03G50450-cb001): 0.98 °C
- thermal shift delta Tm (LOC_OS03G50810-cb003): 1.14 °C
- thermal shift delta Tm (LOC_OS04G35114-cb001): 1.02 °C
- thermal shift delta Tm (LOC_OS04G38480-cb003): 1.93 °C
- thermal shift delta Tm (LOC_OS04G41100-cb001): 1.22 °C

Structure (SMILES): Cc1c(CN2CCN(C(=O)[C@H](C)O)CC2)sc2c(N3CCOCC3)nc(-c3cnc(N)nc3)nc12 [Apitolisib (GDC-0980, RG7422)]
- thermal shift delta Tm (LOC_OS02G45750-cb003): 0.62 °C
- thermal shift delta Tm (LOC_OS02G54510-cb004): 0.4 °C
- thermal shift delta Tm (LOC_OS03G04050-cb001): 0.32 °C
- thermal shift delta Tm (LOC_OS03G12390-cb001): 0.75 °C
- thermal shift delta Tm (LOC_OS03G27990-cb004): 0.18 °C
- thermal shift delta Tm (LOC_OS03G50450-cb001): 1.38 °C
- thermal shift delta Tm (LOC_OS03G50810-cb003): 0.78 °C
- thermal shift delta Tm (LOC_OS04G35114-cb001): 0.55 °C
- thermal shift delta Tm (LOC_OS04G38480-cb003): 1.12 °C
- thermal shift delta Tm (LOC_OS04G41100-cb001): 0.47 °C

Structure (SMILES): Cc1cnc(Nc2ccc(OCCN3CCCC3)cc2)nc1Nc1cccc(S(=O)(=O)NC(C)(C)C)c1
- thermal shift delta Tm (LOC_OS02G45750-cb003): 2.37 °C
- thermal shift delta Tm (LOC_OS02G54510-cb004): 0.89 °C
- thermal shift delta Tm (LOC_OS03G04050-cb001): 0.72 °C
- thermal shift delta Tm (LOC_OS03G12390-cb001): 3.03 °C
- thermal shift delta Tm (LOC_OS03G27990-cb004): 1.33 °C
- thermal shift delta Tm (LOC_OS03G50450-cb001): 1.51 °C
- thermal shift delta Tm (LOC_OS03G50810-cb003): 3.13 °C
- thermal shift delta Tm (LOC_OS04G35114-cb001): 3.12 °C
- thermal shift delta Tm (LOC_OS04G38480-cb003): 1.88 °C
- thermal shift delta Tm (LOC_OS04G41100-cb001): 0.68 °C

Structure (SMILES): CCc1ccc(/C=C2/SC(=S)NC2=O)cc1
- thermal shift delta Tm (LOC_OS02G45750-cb003): -0.48 °C
- thermal shift delta Tm (LOC_OS02G54510-cb004): 0.83 °C
- thermal shift delta Tm (LOC_OS03G04050-cb001): 1.24 °C
- thermal shift delta Tm (LOC_OS03G12390-cb001): 1.18 °C
- thermal shift delta Tm (LOC_OS03G27990-cb004): 0.83 °C
- thermal shift delta Tm (LOC_OS03G50450-cb001): 0.26 °C
- thermal shift delta Tm (LOC_OS03G50810-cb003): 0.48 °C
- thermal shift delta Tm (LOC_OS04G35114-cb001): 1.2 °C
- thermal shift delta Tm (LOC_OS04G38480-cb003): 1.19 °C
- thermal shift delta Tm (LOC_OS04G41100-cb001): 0.36 °C

Structure (SMILES): CC(C)(C)c1cc(NC(=O)Nc2ccc(-c3cn4c(n3)sc3cc(OCCN5CCOCC5)ccc34)cc2)no1 [Quizartinib (AC220)]
- thermal shift delta Tm (LOC_OS02G45750-cb003): -0.83 °C
- thermal shift delta Tm (LOC_OS02G54510-cb004): 0.02 °C
- thermal shift delta Tm (LOC_OS03G04050-cb001): -0.02 °C
- thermal shift delta Tm (LOC_OS03G12390-cb001): 0.08 °C
- thermal shift delta Tm (LOC_OS03G27990-cb004): 0.09 °C
- thermal shift delta Tm (LOC_OS03G50450-cb001): -0.11 °C
- thermal shift delta Tm (LOC_OS03G50810-cb003): 0.82 °C
- thermal shift delta Tm (LOC_OS04G35114-cb001): 0.41 °C
- thermal shift delta Tm (LOC_OS04G38480-cb003): 0.67 °C
- thermal shift delta Tm (LOC_OS04G41100-cb001): 0.81 °C

Structure (SMILES): CO[C@H]1C[C@@H]2CC[C@@H](C)[C@@](O)(O2)C(=O)C(=O)N2CCCC[C@H]2C(=O)O[C@H]([C@H](C)C[C@@H]2CC[C@@H](O)[C@H](OC)C2)CC(=O)[C@H](C)/C=C(\C)[C@@H](O)[C@@H](OC)C(=O)[C@H](C)C[C@H](C)/C=C/C=C/C=C/1C [Rapamycin (Sirolimus)]
- thermal shift delta Tm (LOC_OS02G45750-cb003): 0.22 °C
- thermal shift delta Tm (LOC_OS02G54510-cb004): 0 °C
- thermal shift delta Tm (LOC_OS03G04050-cb001): 0.5 °C
- thermal shift delta Tm (LOC_OS03G12390-cb001): 0.3 °C
- thermal shift delta Tm (LOC_OS03G27990-cb004): 0.16 °C
- thermal shift delta Tm (LOC_OS03G50450-cb001): 0.2 °C
- thermal shift delta Tm (LOC_OS03G50810-cb003): -0.04 °C
- thermal shift delta Tm (LOC_OS04G35114-cb001): 0.52 °C
- thermal shift delta Tm (LOC_OS04G38480-cb003): 1.63 °C
- thermal shift delta Tm (LOC_OS04G41100-cb001): 0.69 °C

Structure (SMILES): COc1ccc(CC(=O)Nc2nc3c(s2)CCc2ccccc2-3)cc1OC
- thermal shift delta Tm (LOC_OS02G45750-cb003): 1.49 °C
- thermal shift delta Tm (LOC_OS02G54510-cb004): -0.24 °C
- thermal shift delta Tm (LOC_OS03G04050-cb001): 0.51 °C
- thermal shift delta Tm (LOC_OS03G12390-cb001): 0.4 °C
- thermal shift delta Tm (LOC_OS03G27990-cb004): 0.36 °C
- thermal shift delta Tm (LOC_OS03G50450-cb001): 0.29 °C
- thermal shift delta Tm (LOC_OS03G50810-cb003): 0.43 °C
- thermal shift delta Tm (LOC_OS04G35114-cb001): 0.71 °C
- thermal shift delta Tm (LOC_OS04G38480-cb003): 1.33 °C
- thermal shift delta Tm (LOC_OS04G41100-cb001): 0.15 °C
